The source of these data is ChEMBL document CHEMBL3988442, “University of Dundee, Small-Polar-MMV Screening Library” (2021).

What all share (parameters): scale not given: direction of the effect not stated beside the values
The target in experiment [1] is Protein translocase subunit SecA (Escherichia coli (strain K12)) (UniProt P10408). In words: Assay to Identify E. coli SecA ATPase Inhibitors. Particulars: 30 µM. The experiment is classed as functional.
The target of experiment [2] is T1, Ubiquitin-activating enzyme e1, putative (Leishmania donovani (strain BPK282A1)) (UniProt E9BSI1).
T1 sequence (whole entry): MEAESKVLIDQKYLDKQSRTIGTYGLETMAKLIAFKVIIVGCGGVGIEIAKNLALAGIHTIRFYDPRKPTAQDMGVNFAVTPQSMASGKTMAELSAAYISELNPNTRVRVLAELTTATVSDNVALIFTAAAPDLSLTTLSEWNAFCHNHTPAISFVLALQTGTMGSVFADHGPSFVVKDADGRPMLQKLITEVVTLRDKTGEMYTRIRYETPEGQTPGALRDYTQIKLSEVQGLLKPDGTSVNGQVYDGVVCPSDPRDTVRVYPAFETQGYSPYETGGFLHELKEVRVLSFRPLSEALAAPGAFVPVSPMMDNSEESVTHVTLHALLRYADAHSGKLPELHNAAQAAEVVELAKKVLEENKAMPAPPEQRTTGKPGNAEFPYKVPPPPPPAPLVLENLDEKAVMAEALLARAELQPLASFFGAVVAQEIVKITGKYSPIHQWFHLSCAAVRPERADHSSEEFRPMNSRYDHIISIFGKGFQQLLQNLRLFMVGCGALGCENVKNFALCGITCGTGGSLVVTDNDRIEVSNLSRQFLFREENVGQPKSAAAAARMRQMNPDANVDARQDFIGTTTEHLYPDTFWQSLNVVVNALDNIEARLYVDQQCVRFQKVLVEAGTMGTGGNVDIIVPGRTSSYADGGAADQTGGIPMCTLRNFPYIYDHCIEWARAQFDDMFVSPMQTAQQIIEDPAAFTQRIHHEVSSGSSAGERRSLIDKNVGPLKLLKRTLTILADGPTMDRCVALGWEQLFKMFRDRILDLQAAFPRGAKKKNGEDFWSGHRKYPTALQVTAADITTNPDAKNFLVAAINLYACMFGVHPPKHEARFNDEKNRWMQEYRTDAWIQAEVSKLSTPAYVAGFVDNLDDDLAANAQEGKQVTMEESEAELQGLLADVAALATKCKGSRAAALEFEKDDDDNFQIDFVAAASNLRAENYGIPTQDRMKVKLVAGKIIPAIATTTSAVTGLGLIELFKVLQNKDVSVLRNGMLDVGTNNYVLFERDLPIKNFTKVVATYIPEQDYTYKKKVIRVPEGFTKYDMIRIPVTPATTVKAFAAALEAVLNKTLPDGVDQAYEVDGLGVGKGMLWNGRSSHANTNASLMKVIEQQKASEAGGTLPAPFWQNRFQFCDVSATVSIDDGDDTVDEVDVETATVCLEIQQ
In words: Leishmania donovani Ubiquitin Activating Enzyme (LdE1). The experiment is classed as functional. Particulars: 30 µM.

Experiment [3] has as its target Sialic acid-binding Ig-like lectin 9 (Homo sapiens) (UniProt Q9Y336). In words: Hs-Siglec9 ALPHAscreen SOP 20170721. As to conditions: 10 µM. In general terms: Alpha assays give light when donor and acceptor beads are brought close together.
Another experiment deals with Trypanosoma cruzi. In words: Trypanosoma cruzi phosphomannomutase and mannose-1-phosphate guanylyltransferase assay. Type of experiment: functional. As to conditions: 10 µM.
For experiment [4], the target named is T2, Arginase-2, mitochondrial (Homo sapiens) (UniProt P78540).
T2 sequence (whole entry): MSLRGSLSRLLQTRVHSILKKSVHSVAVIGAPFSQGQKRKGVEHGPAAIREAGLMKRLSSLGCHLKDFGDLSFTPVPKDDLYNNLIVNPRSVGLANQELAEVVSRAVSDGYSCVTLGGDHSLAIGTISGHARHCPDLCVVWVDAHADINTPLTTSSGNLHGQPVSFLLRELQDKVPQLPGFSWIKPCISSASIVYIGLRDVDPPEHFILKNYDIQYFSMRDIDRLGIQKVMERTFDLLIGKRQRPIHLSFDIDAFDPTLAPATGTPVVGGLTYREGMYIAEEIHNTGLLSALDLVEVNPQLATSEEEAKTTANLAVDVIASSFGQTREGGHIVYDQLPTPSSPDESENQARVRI
Briefly: in vitro enzyme assay to detect the production of urea directly proportional to the activity of Arginase II. Note: in the data most compounds retested in dose-response had high values. Type of experiment: functional. As to conditions: 33.3 µM.

Experiment [5] addresses T3, Proteasome subunit beta (Trypanosoma cruzi) (UniProt O96673).
T3 sequence (whole entry): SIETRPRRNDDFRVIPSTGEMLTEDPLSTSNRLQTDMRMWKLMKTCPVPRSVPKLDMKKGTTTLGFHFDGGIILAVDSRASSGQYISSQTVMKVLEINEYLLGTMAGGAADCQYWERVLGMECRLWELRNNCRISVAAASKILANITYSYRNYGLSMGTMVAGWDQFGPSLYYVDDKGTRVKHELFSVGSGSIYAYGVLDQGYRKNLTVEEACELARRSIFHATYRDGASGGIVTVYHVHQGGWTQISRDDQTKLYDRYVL
In words: Trypanosoma cruzi proteasome chymotrypsin-like activity (TcProtChymo) assay. Note: in the data most compounds retested in dose-response had high values. The experiment is classed as functional. Particulars: 9.37 µM.

The species entered for another experiment is Homo sapiens. Briefly: To identify inhibition of the IFN signalling (Jak-Stat) pathway via expression of an eGFP reporter gene under the control of an IFN-stimulated response element (ISRE) containing MxA promoter. The experiment is classed as functional. Particulars: 30 µM. In general terms: Reporter assays use an easily measured gene product as a stand-in for the process of interest.

The target in experiment [6] is T4, Tyrosyl-tRNA synthetase, putative (Trypanosoma cruzi (strain CL Brener)) (UniProt Q4DSP6).
T4 sequence (whole entry): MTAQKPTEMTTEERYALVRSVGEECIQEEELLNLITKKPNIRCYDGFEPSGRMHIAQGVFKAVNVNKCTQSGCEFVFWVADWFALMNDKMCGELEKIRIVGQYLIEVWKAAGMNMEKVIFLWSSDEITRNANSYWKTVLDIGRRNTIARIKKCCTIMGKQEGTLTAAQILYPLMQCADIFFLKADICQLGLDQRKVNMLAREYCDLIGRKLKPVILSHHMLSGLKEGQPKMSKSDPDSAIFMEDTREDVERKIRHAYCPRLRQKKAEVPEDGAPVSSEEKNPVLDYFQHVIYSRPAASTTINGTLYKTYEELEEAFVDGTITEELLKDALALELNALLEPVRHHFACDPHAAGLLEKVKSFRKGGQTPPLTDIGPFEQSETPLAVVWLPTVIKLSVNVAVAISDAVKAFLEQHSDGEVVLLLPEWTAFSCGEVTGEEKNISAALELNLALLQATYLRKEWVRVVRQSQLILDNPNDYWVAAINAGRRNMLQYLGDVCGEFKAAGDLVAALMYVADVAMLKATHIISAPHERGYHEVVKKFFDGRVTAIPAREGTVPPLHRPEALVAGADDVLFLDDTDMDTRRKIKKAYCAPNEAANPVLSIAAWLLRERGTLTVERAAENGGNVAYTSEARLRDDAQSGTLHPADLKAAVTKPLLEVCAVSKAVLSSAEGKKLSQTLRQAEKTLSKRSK
Briefly: Trypanosoma cruzi tyrosyl tRNA synthetase (TcYRS) _High Tyrosine SOP. Note: in the data most compounds retested in dose-response had high values. As to conditions: 30 µM. Type of experiment: functional.

Experiment [7] addresses T4, Tyrosyl-tRNA synthetase, putative (Trypanosoma cruzi (strain CL Brener)). Briefly: Trypanosoma cruzi tyrosyl tRNA synthetase (TcYRS) SOP. Type of experiment: functional. Particulars: 30 µM.
Experiment [8] concerns the target Chromo domain-containing protein 1 (Saccharomyces cerevisiae (strain ATCC 204508 / S288c) (Baker's yeast)) (UniProt P32657). Briefly: ScCHD-1 Enzyme Inhibition Assay. Note: in the data most compounds retested in dose-response had high values. Type of experiment: functional. As to conditions: 30 µM.

For some assays here: Entries with a potency or affinity are not part of this list.

Chromo domain-containing protein 1 (Saccharomyces cerevisiae (strain ATCC 204508 / S288c) (Baker's yeast)), sequence (P32657 whole entry, the tested form may be a part): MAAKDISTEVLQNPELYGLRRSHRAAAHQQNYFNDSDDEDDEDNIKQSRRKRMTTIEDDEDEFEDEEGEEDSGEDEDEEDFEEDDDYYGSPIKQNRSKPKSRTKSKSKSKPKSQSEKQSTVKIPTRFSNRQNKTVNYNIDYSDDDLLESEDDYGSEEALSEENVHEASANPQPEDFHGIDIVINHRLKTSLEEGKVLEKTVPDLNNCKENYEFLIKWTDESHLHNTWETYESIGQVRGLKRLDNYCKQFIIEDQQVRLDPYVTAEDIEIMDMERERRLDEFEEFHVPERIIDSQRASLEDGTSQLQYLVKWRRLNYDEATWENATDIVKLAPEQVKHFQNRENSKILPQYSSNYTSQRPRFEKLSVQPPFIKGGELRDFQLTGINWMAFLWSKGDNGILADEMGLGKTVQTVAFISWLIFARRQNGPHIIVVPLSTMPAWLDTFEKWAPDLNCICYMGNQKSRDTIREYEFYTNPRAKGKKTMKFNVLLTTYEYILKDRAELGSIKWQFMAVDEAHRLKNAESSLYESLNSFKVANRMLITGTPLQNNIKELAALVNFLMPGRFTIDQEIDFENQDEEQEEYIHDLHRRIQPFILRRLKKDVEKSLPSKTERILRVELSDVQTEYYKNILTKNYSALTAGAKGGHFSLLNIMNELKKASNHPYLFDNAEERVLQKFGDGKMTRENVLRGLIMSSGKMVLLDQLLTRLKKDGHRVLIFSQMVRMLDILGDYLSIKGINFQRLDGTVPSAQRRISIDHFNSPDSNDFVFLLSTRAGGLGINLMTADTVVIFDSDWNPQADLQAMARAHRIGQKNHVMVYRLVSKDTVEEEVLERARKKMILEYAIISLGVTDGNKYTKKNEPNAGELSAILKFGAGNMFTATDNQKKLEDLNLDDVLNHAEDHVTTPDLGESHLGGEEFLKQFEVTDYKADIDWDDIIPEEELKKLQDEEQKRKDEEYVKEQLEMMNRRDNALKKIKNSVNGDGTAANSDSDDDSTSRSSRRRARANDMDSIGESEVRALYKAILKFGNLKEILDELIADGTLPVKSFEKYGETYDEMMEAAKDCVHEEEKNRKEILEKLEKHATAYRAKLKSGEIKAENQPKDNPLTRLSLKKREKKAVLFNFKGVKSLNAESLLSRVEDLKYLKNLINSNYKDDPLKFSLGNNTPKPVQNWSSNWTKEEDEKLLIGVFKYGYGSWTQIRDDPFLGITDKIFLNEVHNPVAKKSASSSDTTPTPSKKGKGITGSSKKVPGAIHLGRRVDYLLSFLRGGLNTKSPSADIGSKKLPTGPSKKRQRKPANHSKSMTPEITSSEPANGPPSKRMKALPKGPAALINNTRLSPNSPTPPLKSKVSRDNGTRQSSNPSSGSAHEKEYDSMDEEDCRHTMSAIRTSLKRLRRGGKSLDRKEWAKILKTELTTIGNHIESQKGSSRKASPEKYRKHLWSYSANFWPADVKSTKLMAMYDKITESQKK
Sialic acid-binding Ig-like lectin 9 (Homo sapiens), sequence (Q9Y336 whole entry): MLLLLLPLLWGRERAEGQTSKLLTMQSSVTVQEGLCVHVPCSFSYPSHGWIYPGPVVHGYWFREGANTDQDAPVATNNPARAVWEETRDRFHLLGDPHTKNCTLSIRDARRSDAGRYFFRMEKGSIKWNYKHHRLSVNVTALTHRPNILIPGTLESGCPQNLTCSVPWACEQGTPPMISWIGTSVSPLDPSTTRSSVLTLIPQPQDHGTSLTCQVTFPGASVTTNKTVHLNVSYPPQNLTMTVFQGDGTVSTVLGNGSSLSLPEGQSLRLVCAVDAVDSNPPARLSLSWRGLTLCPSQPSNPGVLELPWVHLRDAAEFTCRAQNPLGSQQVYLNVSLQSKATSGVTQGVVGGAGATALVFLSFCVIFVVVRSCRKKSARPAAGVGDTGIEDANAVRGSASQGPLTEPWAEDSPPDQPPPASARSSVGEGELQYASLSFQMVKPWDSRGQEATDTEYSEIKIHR
Protein translocase subunit SecA (Escherichia coli (strain K12)), sequence (P10408 whole entry): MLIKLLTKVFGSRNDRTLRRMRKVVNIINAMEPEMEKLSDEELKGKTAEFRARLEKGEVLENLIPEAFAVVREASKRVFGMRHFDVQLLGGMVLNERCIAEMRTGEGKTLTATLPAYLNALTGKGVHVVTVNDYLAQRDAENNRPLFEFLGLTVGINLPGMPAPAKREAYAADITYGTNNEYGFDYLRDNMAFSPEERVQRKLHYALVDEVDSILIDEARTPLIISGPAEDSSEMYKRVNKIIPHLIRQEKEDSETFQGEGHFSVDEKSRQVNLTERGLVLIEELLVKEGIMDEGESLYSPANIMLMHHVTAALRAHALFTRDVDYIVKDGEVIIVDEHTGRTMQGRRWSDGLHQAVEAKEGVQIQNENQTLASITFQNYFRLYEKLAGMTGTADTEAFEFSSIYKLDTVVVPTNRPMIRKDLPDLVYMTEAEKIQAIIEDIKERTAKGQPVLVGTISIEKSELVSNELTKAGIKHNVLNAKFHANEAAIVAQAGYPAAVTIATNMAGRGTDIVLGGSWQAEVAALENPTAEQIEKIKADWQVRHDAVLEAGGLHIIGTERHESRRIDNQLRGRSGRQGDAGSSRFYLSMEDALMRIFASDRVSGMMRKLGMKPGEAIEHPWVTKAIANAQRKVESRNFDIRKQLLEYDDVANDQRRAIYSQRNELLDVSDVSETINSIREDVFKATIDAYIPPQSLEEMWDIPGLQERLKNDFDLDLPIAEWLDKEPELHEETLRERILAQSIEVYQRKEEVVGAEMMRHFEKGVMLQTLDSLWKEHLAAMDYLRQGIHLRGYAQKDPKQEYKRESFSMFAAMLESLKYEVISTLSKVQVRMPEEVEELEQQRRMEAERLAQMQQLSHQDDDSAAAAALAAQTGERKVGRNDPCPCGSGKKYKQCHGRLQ

For `CCc1nccn1-c1cncc(C2CCCN2Cc2ccc(F)cc2)n1` (stereo not given), the Percent Effect in [1] was -7.77%; in [2], 4%; in [3], 1.71%; with Trypanosoma cruzi, 1.97%; in experiment [4] it was 0.443%; in experiment [5], -0.328%. Besides, the Percent Effect in the experiment filed under Homo sapiens is 35.7%; in experiment [6] it was 4.23%; in experiment [7], 5%; in [8] it was -27.1%.

As to `Cc1c(CN2CCCC(c3[nH]ncc3S(C)(=O)=O)C2)cnn1C` (stereo not given), the Percent Effect in [1] was -2.55%; in experiment [2], 22.7%; in experiment [3] it was -0.226%; with Trypanosoma cruzi it was 3.94%; in experiment [4] it was -5.75%; in experiment [5] it was 12.5%. The Percent Effect in the experiment filed under Homo sapiens was 11.7%; in experiment [6] it was 3.17%; in experiment [7], 17.5%; in experiment [8], -24.1%.

Regarding `COc1cccc(CN2CCCC3(CCN(C(=O)c4ccco4)C3)C2)c1` (stereo not given), the Percent Effect was -3.23% in experiment [1]; 9.09% in [2]; 0.7% in experiment [3]; 0.563% with Trypanosoma cruzi; 5.02% in [4]; 17.8% in experiment [5]. In addition, the Percent Effect in the experiment listed under Homo sapiens is 5.54%; in experiment [6] it was 14.5%; in [7], 15%; in [8], -3.31%.

Turning to `CC(C)C(=O)N1CCC2(CCCN(CCOc3ccccc3)C2)C1` (stereo not given), the Percent Effect was -6.57% in experiment [1]; 1.3% in [2]; -1.94% in [3]; -3% in the experiment with Trypanosoma cruzi; 1.83% in [4]; 1.63% in experiment [5]. Also, the Percent Effect in the experiment listed under Homo sapiens was found to be 7.35%; in experiment [6], 2.9%; in [7], 10%; in experiment [8] it was 11.6%.

Take `Cn1ncc2c1NC(=O)CC2c1ccc(O)cc1` (stereo not given): the Percent Effect was -7.41% in [1]; 0% in [2]; -2.98% in [3]; -8.63% in the experiment on Trypanosoma cruzi; -6.64% in experiment [4]; 11.3% in experiment [5]. For the same compound, the Percent Effect is 30.7% in the experiment filed under Homo sapiens, 0.532% in [6], 4.88% in [7] and -4.05% in experiment [8].

`O=C1COC2(CCN(C(=O)c3ccco3)CC2)CN1Cc1ccccn1`: the Percent Effect in experiment [1] was -3.84%; in experiment [2], 16.9%; in [3], 2.04%; with Trypanosoma cruzi, 0%; in [4], 5.48%; in experiment [5], 8.84%. Moreover, the Percent Effect in the experiment listed under Homo sapiens is -15.4%; in [6] it was 11.6%; in [7], 20%; in [8] it was -5.91%.

In the case of `Cc1occc1CNC(=O)N(CCCO)C1CCc2ccccc21` (stereo not given), the Percent Effect in [1] was -4.54%; in [2], 10.7%; in experiment [3], 5.35%; in the experiment on Trypanosoma cruzi it was 3.41%; in experiment [4] it was -1.77%; in [5] it was 4.33%. Also, the Percent Effect in the experiment filed under Homo sapiens is 16.1%; in experiment [6] it was 2.63%; in experiment [7], 7.69%; in experiment [8] it was -8.92%.

Regarding `CCCc1nc(C)c(C(=O)NCCN2CCN(CC)CC2)s1`, the Percent Effect in experiment [1] was -3.24%; in experiment [2] it was 0%; in experiment [3], 11.4%; in the experiment on Trypanosoma cruzi it was 0.56%; in experiment [4], -2.25%; in experiment [5], -1.23%. In addition, the Percent Effect in the experiment filed under Homo sapiens amounted to 5.53%; in [6], 6.86%; in experiment [7] it was 9.41%; in experiment [8], 3.6%.

Take `Cc1cccc(CN2CCC3(CCN(c4ccccn4)C3)C2=O)c1` (stereo not given): the Percent Effect is -2.21% in [1]; 16.9% in [2]; 0.691% in [3]; 3% in the experiment with Trypanosoma cruzi; -0.913% in [4]; 14% in experiment [5]. Also, the Percent Effect in the experiment filed under Homo sapiens was 11.4%; in [6], 10.6%; in [7], 12.5%; in [8], -5.26%.

Turning to `Cc1cccnc1CNCC1(O)CCCN(CC2CCCCC2)C1=O` (stereo not given), the Percent Effect in experiment [1] is -6.4%; in [2], 0%; in experiment [3], -1.52%; with Trypanosoma cruzi, -2.04%; in experiment [4], -3.85%; in experiment [5] it was 3.25%. Further, the Percent Effect in the experiment listed under Homo sapiens was determined as 1.47%; in experiment [6], 7.98%; in experiment [7] it was 17.1%; in [8], 0.826%.

Consider `COC(=O)N1C[C@H]2CC[C@@H]1CN(Cc1cscn1)C2`, for which the Percent Effect in experiment [1] is -8.16%; in experiment [2], 0%; in [3] it was 5.89%; in the experiment on Trypanosoma cruzi it was 7.66%; in [4], -1.05%; in [5] it was 9.93%. The Percent Effect is 28.6% in the experiment filed under Homo sapiens, 5.85% in experiment [6], 14.6% in experiment [7] and -2.59% in experiment [8].
